# Shown are actives, neighbours in structure and some others; about 2.2% of the full set was active somewhere.
# BaF3 parental = parental Ba/F3 viability inhibition as JAK2V617F counter-screen | inhibition, % at 5.6 µM | CellTiter-Glo ATP luminescence | 1.1% of 220,000 active;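 active = inhibition above a per-campaign cutoff, the mean inhibition of all tested compounds plus 3 SD, cut at about 27% in these data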
# aSyn 5UTR inh = MLPCN primary screen, SNCA 5' untranslated region; inhibition, % (tested at 7.5 µM); AID 1813; alpha-synuclein 5'UTR reporter, inhibitor activity; 0.82% of 300,000 active; in the data active = inhibition above about 60%; inconclusive = no clear call, values can overlap the other calls;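 note: H4 neuroglioblastoma cells stably carrying SNCA 5'UTR luciferase fusion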
# IEC-6 tox = kills IEC-6 intestinal cells in KLF5 counter-screen; AID 1825; 0.78% of 290,000 active; inhibition, % at 5 µM; IEC-6 cytotoxicity, luminescence viability; in the data active = inhibition above about 22%
# Ba/F3 V617F tox = loss of viability in JAK2V617F-driven Ba/F3 cells; Ba/F3 EpoR-JAK2V617F viability, ATP luminescence; inhibition, % at 5.6 µM; 1.1% of 220,000 active; AID 1446;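 active = inhibition above the campaign mean plus 3 SD over all tested compounds, cut at about 24% in these data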;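 note: cytokine-independent growth of Ba/F3 cells driven by EpoR plus mutant JAK2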
# KLF5 inhibitor = kruppel-like factor 5 inhibition; DLD-1 KLF5 promoter-luciferase reporter, luminescence; inhibition, % at 5 µM; 0.23% of 290,000 active; AID 1700;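 active = inhibition above a per-plate limit of that plate's mean compound inhibition plus 3 SD, cut at about 60% in these data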;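 note: higher means less KLF5 promoter-driven luciferase light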
# APP 5UTR inh = APP translation inhibition | SH-SY5Y APP 5'UTR-luciferase reporter, luminescence | 0.82% of 190,000 active | inhibition, % at 2 µM | AID 1285;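 active = inhibition above a set limit, derived from the sample mean plus 3 SD, cut at about 45% in these data; inconclusive = one replicate passes the limit while the other fails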
# A number is an active result; 0 = inactive; ? = inconclusive; - = no result given.
SMILES,BaF3 parental,aSyn 5UTR inh,IEC-6 tox,Ba/F3 V617F tox,KLF5 inhibitor,APP 5UTR inh
CCC1=Nc2cc(C(=O)NCc3ccco3)ccc2Sc2ccccc21,32,0,36,30,0,50
O=C(Cc1ccccc1)Nc1cccc(N2C(=O)C=CC2=O)c1,0,0,0,0,0,66.7
Cc1cc(C(=O)Nc2ccccc2C(=O)O)ccc1NC(=O)COc1ccccc1Cl,-,0,0,-,0,-
Cc1cc(C)c2nc(C)cc(N/N=C/c3ccc(O)cc3)c2c1,-,112.1,0,-,0,-
CN[C@H]1CCc2cc(OC)c(OC)c(OC)c2-c2ccc(N(C)CC(OC)OC)c(=O)cc21,-,70.2,0,-,0,-
COC(C(=O)N1CCC(n2nccc2NC(=O)C2CC2)CC1)c1ccccc1 (stereo not given),-,0,0,-,0,-
C/C(=N\Nc1ccc(Cl)c(C(=O)O)c1)c1ccc(N2CCOCC2)cc1,-,0,0,-,0,-
O=C(NCC(c1cccs1)N1CCOCC1)c1ccc(Cl)cc1 (stereo not given),-,0,-,-,-,-
Cc1cc(C[n+]2ccccc2)c2nsnc2c1,58.9,0,0,59.2,0,0
COc1ccc2cc(/C=N/NC(=O)c3ccc(CN(c4ccc(C)c(C)c4)S(C)(=O)=O)cc3)c(Cl)nc2c1,0,64.8,0,0,0,0
COc1ccccc1/C=N/NC(=O)c1c(-c2ccccc2)noc1C,-,0,0,-,0,-
Cc1cccc2c1-c1sc(C(=O)NCCCN3CCCC(C)C3)cc1CO2 (stereo not given),-,69.5,0,-,0,-
CC1CCN(Cc2c(C(=O)N/N=C/c3ccc(C(C)(C)C)cc3)nnn2-c2nonc2N)CC1,-,64.0,0,-,0,-
CCc1cc(=O)oc2cc(C)cc(OC(C)C(=O)NCCCN3CCCC3=O)c12 (stereo not given),-,0,0,-,0,-
O=C(NC(Cc1ccccc1)C(=O)O)/C(=C/c1ccc(Cl)cc1)NC(=O)c1ccccc1 (stereo not given),37.4,0,0,0,0,0
O=[N+]([O-])c1ccc2[nH]nc(-c3ccccc3)c2c1,0,0,0,0,0,0
CN1/C(=C\C(=O)C[n+]2cccc(Br)c2)C(C)(C)c2ccccc21,67,0,0,66,0,0
CC(C)(C)c1ccc(CN2C3=NCCCN3c3ccccc32)cc1,46,0,0,46,0,0
Cc1ccc(OCc2cc(C(=O)Nc3ccccc3)oc2C)cc1,0,0,0,0,0,0
Cc1cccc(NC(=O)Cn2c(=O)n(CCc3c[nH]c4ccccc34)c(=O)c3cccnc32)c1,0,0,0,0,0,0
CC(=C/c1ccccc1)/C=N/NC(=O)c1ccc2nc[nH]c2c1,0,0,0,0,0,0
Cc1cc(C(=O)N/N=C/c2ccc(C)s2)n[nH]1,-,0,0,-,0,-
COc1ccc(OC)c(NC(=O)CCn2ccnc2)c1,-,0,0,-,0,-
COc1ccc(N2CC(C(=O)Nc3nc4ccc(F)cc4s3)CC2=O)c(OC)c1 (stereo not given),-,0,0,-,0,-
COc1ccc(NS(=O)(=O)c2cccc(C(=O)OCC(=O)NC3CC3)c2)cc1,-,0,0,-,0,-
SMILES,BaF3 parental,aSyn 5UTR inh,IEC-6 tox,Ba/F3 V617F tox,KLF5 inhibitor,APP 5UTR inh
CC1(c2nnc(-c3ccc(Cl)cc3)o2)CC(c2cccnc2)=NO1 (stereo not given),-,0,-,-,-,-
COc1ccc(OC(=O)C(C)N2C(=O)c3ccccc3C2=O)cc1 (stereo not given),-,0,0,-,0,-
O=C(NCc1ccccc1)c1cccc(COc2ccc3c(c2)CCC3)c1,0,0,0,0,0,0
N#Cc1c(-c2ccccc2)nc(-c2ccncc2)[nH]c1=O,0,0,0,0,0,69
CCOc1ccc(N(CC(=O)N/N=C(\C)c2cccc(NC(C)=O)c2)S(=O)(=O)c2ccccc2)cc1,-,0,0,-,0,-
Cc1ccc2[nH]c(CN3CCC(CO)(CC4CCCCO4)CC3)c(C)c2c1 (stereo not given),0,0,0,0,0,0
COCC(C)n1c(SCc2nc3ccccc3c(=O)[nH]2)nc2ccccc2c1=O (stereo not given),0,0,34,0,0,0
O=C(N/N=C/c1ccc(F)cc1)c1cccc(NC(=O)c2ccccc2Cl)c1,-,0,0,-,0,-
Cc1cccc[n+]1CC(=O)/C=C1\N(C)c2ccccc2C1(C)C,67,0,0,91,0,0
COc1cccc(C(=O)Nc2nc3ccccc3[nH]2)c1,0,62.6,0,0,0,0
O=C(Nc1ncc(Cc2ccc(SC(F)F)cc2)s1)c1ccc(OC(F)F)cc1,0,0,0,0,0,94
CC1CCCCN1CCCNC(=O)C1CCCN(c2ncnc3c2nc2n3CCCCC2)C1 (stereo not given),-,0,0,-,0,-
Cc1ccc2[nH]c(=O)c(C3C(C#N)=C(N)Oc4c3ccc3cccnc43)cc2c1 (stereo not given),0,75,0,0,0,0
Cn1ncc(Br)c1C(=O)Nc1c(F)c(F)cc(F)c1F,0,0,0,0,0,0
CCOC(=O)C1(CCOC)CCN(Cc2nc(C(C)C)cs2)CC1,0,0,0,0,0,0
O=[N+]([O-])c1ccc(-c2ccc(/C=N/Nc3nc(N4CCCCC4)nc(N4CCCCC4)n3)o2)cc1,0,0,0,0,0,0
CCCCC(C(=O)O)C(C)CC(=O)NNC(=O)c1ccco1 (stereo not given),0,0,0,0,0,0
O=C(/C=C/c1cccc(OCc2ccccc2)c1)c1cccnc1,0,0,0,0,0,87
CN(C)CCCN(Cc1cc2cc3c(cc2[nH]c1=O)OCO3)C(=S)Nc1ccccc1,0,0,0,0,0,0
Oc1ccc(CNc2ccc(F)cc2)c2cccnc12,0,75.6,0,0,0,0
N#CC(c1cccc(Cl)c1)c1ccc2c(C(F)(F)F)cc(C(F)(F)F)nc2n1 (stereo not given),0,97.0,0,0,0,0
Cc1onc(-c2ccccc2Cl)c1C(=O)N1CCN(C=O)CC1,-,0,0,-,0,-
O=C(N1CCOCC1)N1CCN(C(=O)N(c2ccccc2)c2ccccc2)CC1,0,0,0,0,0,57
O=C(Oc1c(CN2CCOCC2)cc(Cl)c2cccnc12)c1ccccc1,0,0,26,0,0,53
OC1(c2cccc(C(F)(F)F)c2)CCN(c2ncnc3c2[nH]c2ccc(F)cc23)CC1,35.4,-,0,0,0,0
SMILES,BaF3 parental,aSyn 5UTR inh,IEC-6 tox,Ba/F3 V617F tox,KLF5 inhibitor,APP 5UTR inh
Cc1cccc(NC(=O)/C=C/c2ccc([N+](=O)[O-])s2)c1,0,0,0,0,0,88
COc1ccc2c(c1)c(CC(=O)Nc1nnc(C3CC3)s1)c(C)n2C(=O)c1ccc(Cl)cc1,38,0,0,0,0,-
Cc1ccc(NC(=O)CN2C(=O)C3C4C=CC(C4)C3C2=O)cc1S(=O)(=O)N(C)C (stereo not given),0,0,0,0,0,55
Brc1cc2c(cc1Br)OCCOCCOCCOCCO2,0,0,0,0,0,0
COCCCN(C(=O)Cc1csc(-c2cccc(Cl)c2)n1)c1c(N)n(Cc2ccccc2)c(=O)[nH]c1=O,-,0,-,-,-,-
Cc1ccc(-c2nn3cnnc3c3ccccc23)cc1,82.0,0,0,0,0,0
O=C(CCSCc1ccc(Cl)cc1)NCc1cccnc1,0,0,0,0,0,0
O=[N+]([O-])c1ccc(N2CCN(C(=S)Nc3cccc(F)c3)CC2)cc1,32,0,0,28,0,0
